Source: PubChem BioAssay
TWEAK Fn14 block = inhibitors of TWEAK-Fn14 signaling, primary screen, luciferase reporter cells, uHTS; inhibition, % at 10 µM; TWEAK-stimulated Fn14 reporter cells, luciferase luminescence, 8 h; actives 2% (n = 360,000); AID 1159606, 2016; in the data active = inhibition above about 50%
TROY NFkB inh = inhibitors of TROY-driven NF-kB signaling, primary screen, Q293 LMP1-TROYcd cells, NF-kB luciferase, uHTS. actives 0.98% (n = 360,000). Q293 LMP1-TROYcd NF-kB luciferase reporter, 4 h. inhibition, % at 10 µM;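 active = compounds whose plate-normalised and pattern-corrected inhibition of the luciferase reporter signal at the single screening dose is 50% or more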
HSP90 refold inh = HSP90 inhibitors, primary screen, cell lysate, luminescence. AID 1789, 2009. inhibition, % at 5.6 µM. Rabbit reticulocyte lysate, luciferase refolding luminescence, 3 h. Heat shock protein HSP 90 (rabbit reticulocyte lysate; luciferase refolding). actives 0.91% (n = 290,000);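 active = inhibition above the screen-wide mean plus 3 SD, computed separately per campaign, cut at about 16% in these data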;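 note: 0% = DMSO wells and 100% = 60 µM geldanamycin wells; inhibitors lower the luminescence because luciferase stays unfolded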
TRAIL sens C8 = viability loss with TRAIL in NB7+C8 cells, primary screen, TRAIL sensitizer project, cell-based, ATPlite luminescence | inhibition (viability loss, TRAIL sensitization), % at 10 µM | actives 1% (n = 360,000) | AID 624354, 2012;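 active = compounds causing at least 50% loss of cell viability in the single-dose screen, relative to plate controls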
aSyn 5UTR inh = MLPCN primary screen, SNCA 5' untranslated region; alpha-synuclein 5'UTR reporter, inhibitor activity; inhibition, % (tested at 7.5 µM); actives 0.82% (n = 300,000); in the data active = inhibition above about 60%;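 note: H4 neuroglioblastoma cells stably carrying SNCA 5'UTR luciferase fusion; 0% = DMSO wells and 100% = positive control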
HIF-2a block = HIF-2a reporter inhibitors, primary screen, luminescence, 786-0 RCC cells. actives 0.72% (n = 360,000). 786-0 RCC cells HIF-2a reporter, luciferase luminescence, overnight. inhibition, % at 18.8 µM;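 active = inhibition of the luminescence signal of 40% or more relative to plate controls, in a single-dose primary screen at 18.75 µM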
* marks the source's active call; other numbers are inactive results. Shown are actives, neighbours in structure and some others; about 3.9% of the full set was active somewhere.

`COc1ccccc1-c1cn(CC[C@@H]2CC[C@H](NC(=O)C3CCC3)[C@@H](CO)O2)nn1` gave TRAIL sens C8 -6.3 and HIF-2a block 5.8.
For COc1ccc(C2CCCCCN2C(=O)C2CCN(S(=O)(=O)c3ccc(C)cc3)CC2)cc1 (configuration not stated) the results were TWEAK Fn14 block 14.4, TROY NFkB inh -1.5, TRAIL sens C8 -10.3 and HIF-2a block 9.8.
Screening Cc1ccc(C(=O)N2c3ccccc3OCC2C)cc1 (configuration not stated) returned TWEAK Fn14 block 11.0, TROY NFkB inh 0.6, HSP90 refold inh -0.7, TRAIL sens C8 9.7, aSyn 5UTR inh 3.1 and HIF-2a block 7.7.
O=S(=O)(c1ccccc1)N1CCN(c2ncnc3sc(-c4ccccc4)cc23)CC1 was read as TWEAK Fn14 block 81.4*, TROY NFkB inh 37.4, HSP90 refold inh 0.1, TRAIL sens C8 36.3, aSyn 5UTR inh 24.0 and HIF-2a block 16.4.
Screening CCc1ccc(NC(=O)c2sc3nc4n(c(=O)c3c2C)CCC4)cc1 returned TWEAK Fn14 block -29.0, TROY NFkB inh -57.5, HSP90 refold inh 0.8, TRAIL sens C8 18.6, aSyn 5UTR inh -4.4 and HIF-2a block -217.5.
`CN(CC(O)COCc1ccccc1F)C1CCCCC1` (configuration not stated) gave TWEAK Fn14 block 64.3*, TROY NFkB inh 4.7, HSP90 refold inh 1.6, TRAIL sens C8 9.3, aSyn 5UTR inh -11.0 and HIF-2a block -59.2.
`Nc1nc(N)c2c(ccc3nccc32)[nH]1` gave TWEAK Fn14 block -8.9, TROY NFkB inh -11.6, HSP90 refold inh 6.7, TRAIL sens C8 80.3*, aSyn 5UTR inh 49.1 and HIF-2a block 15.7.
For COc1ccc(Cl)cc1C(Nc1cccnc1)c1ccc2cccnc2c1O (configuration not stated) the results were TWEAK Fn14 block 14.7, TROY NFkB inh -7.3, HSP90 refold inh 5.0, TRAIL sens C8 39.3, aSyn 5UTR inh 51.6 and HIF-2a block 31.5.
Screening O=C(NC(=S)Nc1ccccc1N1CCCC1)c1ccccc1Br returned TWEAK Fn14 block 23.0, TROY NFkB inh 7.2, HSP90 refold inh -0.6, TRAIL sens C8 4.3, aSyn 5UTR inh 20.9 and HIF-2a block -15.6.
For O=C1NC(=O)C(=Cc2ccc(Cl)cc2Cl)S1 the results were TWEAK Fn14 block 29.6, TROY NFkB inh 53.7*, TRAIL sens C8 9.4 and HIF-2a block -222.7.
Screening CC(=O)N(C1=C(N)C(=O)c2ccccc2C1=O)c1ccccc1 returned TWEAK Fn14 block 2.2, TROY NFkB inh -0.5, HSP90 refold inh 6.1, TRAIL sens C8 37.1, aSyn 5UTR inh 78.2* and HIF-2a block 16.9.
CSc1ccc(Cl)c(C(=O)Nc2ccc(Cl)cn2)c1 was read as TWEAK Fn14 block -3.5, TROY NFkB inh -8.9, HSP90 refold inh 2.9, TRAIL sens C8 18.4, aSyn 5UTR inh 31.2 and HIF-2a block -28.1.
`Cc1ccc(C(=O)N/N=C\c2ccc[nH]2)cc1[N+](=O)[O-]` gave TWEAK Fn14 block -5.8, TROY NFkB inh -24.7, HSP90 refold inh 1.1, TRAIL sens C8 85.8*, aSyn 5UTR inh -4.8 and HIF-2a block -4.2.
CCOC(=O)c1ccc(NC(=O)Nc2ccc(Cl)cn2)cc1 was read as TWEAK Fn14 block 1.4, TROY NFkB inh 12.3, HSP90 refold inh -0.7, TRAIL sens C8 2.2, aSyn 5UTR inh -34.0 and HIF-2a block 8.5.
For COc1cc(C(=O)N/N=C/c2sccc2C)cc(OC)c1OC the results were TWEAK Fn14 block 16.7, TROY NFkB inh 12.9, HSP90 refold inh -2.5, TRAIL sens C8 5.8, aSyn 5UTR inh 114.1* and HIF-2a block 19.7.
Screening c1ccc(/N=C2\N=C(Nc3ccccn3)c3ccccc32)nc1 returned TWEAK Fn14 block 18.9, TROY NFkB inh -10.3, TRAIL sens C8 48.1*, aSyn 5UTR inh inconclusive and HIF-2a block -18.5.
